An excerpt weighted towards active compounds, which were near 12% of everything screened.
PLK1 PBD inh: blocks phosphopeptide binding to human PLK1 polo-box domain | 360,000 compounds, 2.8% hits | AID 720504 | Plk1 PBD binding of FITC phosphopeptide, fluorescence polarization | Potency, µM, inactives show max response, negative = inhibition, actives largely listed as inhibitors; further: potency means the concentration at half of the fitted maximal effect; series mostly up to about 57 µM; on the % scale 0 is the no-effect control and ±100 the full control effect; nearly all actives have a fitted effect of over 65% in size
PI5P4Ka inh: PI5P4K alpha (human) kinase inhibition; P48426; PI5P4Kalpha enzyme, ADP-Glo luminescence, 60 min; active compounds read low; max response, %; 330,000 compounds, 1.2% hits; AID 652105; active means max response of -50% or lower; inconclusive means between -30% and -50%; inactive means -30% or higher; further: value at the top dose of about 77 µM; on the % scale 0 is the no-effect control and ±100 the full control effect
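Controls without substrate or without enzyme flank wells where PI5P4Kalpha converts substrate using 5 microM ATP (final). Incubation lasts 60 minutes at room temperature; ADP formed is read by ADP-Glo luminescence.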
G9a block: blocks human histone lysine methyltransferase G9a; Q96KQ7; G9a H3K9 monomethylation, AlphaScreen, 2 h; Potency, µM (highest dose often 102 µM), for the others: top-dose activity, negative = inhibition, actives largely listed as inhibitors; 350,000 compounds, 8.8% hits; AID 504332; further: potency means the concentration at half of the fitted maximal effect; on the % scale 0 is the no-effect control and ±100 the full control effect; nearly all actives have a fitted effect of over 75% in size
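AlphaScreen detection with an anti-monomethyl H3K9 antibody quantified product after a 2 h room-temperature reaction containing 500 nM biotinylated H3K9 peptide, 20 µM SAM and 20 nM enzyme, which had been preincubated 15 min with compound.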
BAZ2B block: inhibitors of human BAZ2B bromodomain; Q9UIF8; AlphaScreen BAZ2B-H3K14Ac peptide displacement; Potency, µM (titrated, usually from 114 µM), inactives show at the highest dose activity change, negative = inhibition, usual class: inhibitors; 360,000 compounds, 4.4% hits; AID 504333; further: potency means the concentration at half of the fitted maximal effect; on the % scale 0 is the no-effect control and ±100 the full control effect; nearly all actives have a fitted effect of over 60% in size
Target sequence (Q9UIF8 whole entry, looked up): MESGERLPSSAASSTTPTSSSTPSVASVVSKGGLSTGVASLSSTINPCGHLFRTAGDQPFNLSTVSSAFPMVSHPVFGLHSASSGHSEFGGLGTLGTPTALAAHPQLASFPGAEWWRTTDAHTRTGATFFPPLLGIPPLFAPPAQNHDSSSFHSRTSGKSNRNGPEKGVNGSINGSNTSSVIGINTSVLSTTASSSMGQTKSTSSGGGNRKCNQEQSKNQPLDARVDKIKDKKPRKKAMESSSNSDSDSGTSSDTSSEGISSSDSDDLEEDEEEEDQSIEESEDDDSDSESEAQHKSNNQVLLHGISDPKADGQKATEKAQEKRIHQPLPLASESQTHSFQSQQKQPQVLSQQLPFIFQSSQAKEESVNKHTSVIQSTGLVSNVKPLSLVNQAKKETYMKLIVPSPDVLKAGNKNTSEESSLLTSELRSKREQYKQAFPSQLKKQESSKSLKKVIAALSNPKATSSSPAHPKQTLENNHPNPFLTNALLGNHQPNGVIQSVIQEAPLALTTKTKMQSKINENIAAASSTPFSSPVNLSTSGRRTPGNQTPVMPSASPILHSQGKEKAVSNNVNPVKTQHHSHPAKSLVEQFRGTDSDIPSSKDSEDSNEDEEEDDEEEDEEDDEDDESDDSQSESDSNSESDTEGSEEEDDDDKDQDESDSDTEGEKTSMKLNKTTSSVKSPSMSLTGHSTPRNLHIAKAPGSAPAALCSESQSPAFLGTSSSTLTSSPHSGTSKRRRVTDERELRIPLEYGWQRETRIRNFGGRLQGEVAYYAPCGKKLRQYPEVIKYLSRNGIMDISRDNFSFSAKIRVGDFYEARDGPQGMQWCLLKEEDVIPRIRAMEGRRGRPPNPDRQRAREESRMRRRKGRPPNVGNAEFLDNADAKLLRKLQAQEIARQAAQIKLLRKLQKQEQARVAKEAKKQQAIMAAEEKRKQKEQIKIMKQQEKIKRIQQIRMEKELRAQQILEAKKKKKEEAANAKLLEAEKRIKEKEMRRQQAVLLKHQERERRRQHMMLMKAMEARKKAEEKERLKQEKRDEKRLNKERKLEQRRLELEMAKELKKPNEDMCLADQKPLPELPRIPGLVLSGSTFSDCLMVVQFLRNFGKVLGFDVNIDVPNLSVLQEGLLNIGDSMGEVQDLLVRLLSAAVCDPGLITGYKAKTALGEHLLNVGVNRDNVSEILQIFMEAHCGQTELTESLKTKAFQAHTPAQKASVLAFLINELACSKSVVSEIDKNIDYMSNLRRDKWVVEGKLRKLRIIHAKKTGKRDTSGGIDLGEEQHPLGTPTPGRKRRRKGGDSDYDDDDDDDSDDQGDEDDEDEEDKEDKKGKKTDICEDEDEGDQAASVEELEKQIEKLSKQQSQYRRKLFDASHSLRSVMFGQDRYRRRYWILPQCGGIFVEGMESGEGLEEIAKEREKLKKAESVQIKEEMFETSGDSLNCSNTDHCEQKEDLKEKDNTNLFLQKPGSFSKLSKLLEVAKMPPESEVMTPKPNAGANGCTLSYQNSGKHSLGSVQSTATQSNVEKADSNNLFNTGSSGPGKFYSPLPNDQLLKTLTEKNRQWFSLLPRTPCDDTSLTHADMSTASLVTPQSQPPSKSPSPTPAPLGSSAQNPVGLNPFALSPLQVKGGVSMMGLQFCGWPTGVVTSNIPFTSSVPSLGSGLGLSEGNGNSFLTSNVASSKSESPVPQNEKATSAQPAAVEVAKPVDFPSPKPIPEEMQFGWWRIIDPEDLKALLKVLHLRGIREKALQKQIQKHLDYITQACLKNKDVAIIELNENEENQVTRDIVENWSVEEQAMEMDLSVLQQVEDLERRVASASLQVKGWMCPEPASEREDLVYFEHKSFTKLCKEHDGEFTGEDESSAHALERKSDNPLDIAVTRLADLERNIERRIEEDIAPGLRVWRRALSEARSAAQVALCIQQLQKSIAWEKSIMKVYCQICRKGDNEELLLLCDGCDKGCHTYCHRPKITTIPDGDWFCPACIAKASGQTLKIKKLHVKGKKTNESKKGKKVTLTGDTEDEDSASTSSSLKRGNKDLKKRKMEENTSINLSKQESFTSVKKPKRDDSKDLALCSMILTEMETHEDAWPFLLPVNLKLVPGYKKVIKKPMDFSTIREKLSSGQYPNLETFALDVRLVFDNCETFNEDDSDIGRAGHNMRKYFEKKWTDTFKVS
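In this displacement format the biotinylated H3(5-23) peptide acetylated at Lys14 serves as ligand at 50 nM, with BAZ2B at 50 nM in PBS pH 7.4 containing 0.01% Tween-20. Donor and acceptor beads are 10 ug/mL final.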
JMJD2A Tudor inh: inhibitors of human JMJD2A Tudor domain. O75164. AlphaScreen JMJD2A-Tudor / H3K4me3 peptide binding. Potency, µM (top dose mostly 114 µM), for inactives: at the top dose activity change, negative = inhibition, hits mostly inhibitors. 390,000 compounds, 4.4% hits; further: potency means the concentration at half of the fitted maximal effect; on the % scale 0 is the no-effect control and ±100 the full control effect; nearly all actives have a fitted effect of over 50% in size
HP1b chromo inh: HP1-beta chromodomain-methylated histone interaction inhibition | P83916 | AlphaScreen HP1-beta / biotin-H3K9me3 peptide binding | Potency, µM (series often up to 114 µM), without a hit: at the top dose activity change, negative = inhibition, usual class: inhibitors | 390,000 compounds, 0.56% hits; further: potency means the concentration at half of the fitted maximal effect; nearly all actives have a fitted effect of over 70% in size
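Compound inhibition of the preformed complex between 50 nM HP1-beta and 50 nM biotinylated H3K9me3 peptide was read by AlphaScreen. Buffer was PBS pH 7.4 with 0.01% Tween-20. Incubations ran 30 min at room temperature, with 10 ug/mL donor/acceptor beads.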
* marks the source's active call; other numbers are inactive results; ? = inconclusive; nt = no result given; ! = not confirmed by another sample; [ ] = dose if it differs, or a comment. Unless noted, the call rests on the fitted dose curve; in most records, active means well fitted curve in the direction sought with a large enough effect; inconclusive means small, poorly fitted or top-dose-only effect, or another doubt; inactive means no such curve, though single readings can be large; an effect the other way counts as inactive or inconclusive.

SMILES | PLK1 PBD inh | PI5P4Ka inh | G9a block | BAZ2B block | JMJD2A Tudor inh | HP1b chromo inh
Cn1c(SCC(=O)Nc2ccc(Cl)cc2F)nnc1-c1ccco1 | -3% | 0 | 45µM* | -12% | -13% | -14%
CCOC(=O)N1CCc2c(sc(NC(=O)c3ccc(Cl)s3)c2C(N)=O)C1 | nt | nt | 28µM* | -31% | nt | nt
CCOc1ccc(Nc2cc(C)c(C#N)c3nc4ccccc4n23)cc1 | nt | nt | 7%[59 µM] | -7% | -3% | 45%
CCCN(C(=O)CSCc1c(C)noc1C)c1c(N)n(Cc2ccccc2)c(=O)[nH]c1=O | -9% | 1 | 45µM* | 3% | -15% | -14%
CCOC(=O)N1CCC(=NNc2ncc(C(F)(F)F)cc2Cl)CC1 | -16% | -8 | 10% | nt | ? | 14%
Cc1ccc(N(CC(=O)NCCc2ccc(Cl)cc2)S(=O)(=O)N(C)C)cc1 | nt | nt | 25%[59 µM] | 22% | -4% | 94%
CCOC(=O)[C@]12CCC=C1N(Cc1ccc3c(c1)OCO3)C(=O)[C@H](CC(=O)NCCC(C)C)C2 | 0% | 7 | nt | nt | nt | nt
Cc1cc(NC(=O)CSc2nc(N)c(NC(=O)c3ccccc3)c(=O)[nH]2)no1 | -15% | -8 | 14% | -9% | -9% | 2%
CCC(CC)c1nnc(NC(=O)Cc2ccccc2[N+](=O)[O-])s1 | ? | 2 | 40µM* | -28% | -13% | -9%
CCOC(=O)CCCCC(=O)c1[nH]c(=O)[nH]c1CSc1nc(C)cc(C)n1 | -3% | -11 | ? | ? | -29% | 27%
COc1ccc(C(=O)/C=C/Nc2cccc(O)c2)cc1 | -3% | 0 | 40µM* | -30% | 11% | 29%
CC(=O)[C@H]1CC[C@@H]2[C@H]3CC=C4C[C@@H](O)CC[C@]4(C)[C@H]3CC[C@]12C | nt | nt | 24%[21.5 µM] | nt | nt | nt
CCc1ccc(-c2csc3[n+]2CCN3C(C)=O)cc1 | ? | nt | 11µM* | ? | -36% | 7%
CCN(CC)C(=O)CSC1=C(C#N)C(c2ccco2)C(C(=O)OCCOC)=C(C)N1 (stereo not drawn) | -3% | -5 | 25µM* | ? | 79µM*! | 26%
O=C(CN1C(=O)C2(SCC(=O)N2c2cccc(F)c2)c2ccccc21)NCCc1ccccc1 (stereo not drawn) | nt | nt | 7%[59 µM] | -7%[57.1 µM] | -3% | 27%
CCn1c(O)c(N=NC(=O)CNc2cccc(C)c2)c2ccccc21 | -2% | -1 | -7%[59 µM] | ? | ? | -7%
Cc1ccc(S(=O)(=O)c2c(N)n(CCCO)c3nc4ccccc4nc23)cc1 | -13% | -6 | 17% | 56µM* | -2% | 45%
CC(C)C[C@@H](CN)NC(=O)c1nc[nH]c1C(=O)N[C@@H](Cc1ccccc1)C(=O)CNC[C@H](C)NC(=O)c1nc[nH]c1C(=O)N[C@@H](CC(=O)O)C(=O)O | -8% | 1 | nt | nt | ? | 63%
CCn1cc(CCCC(=O)NCc2cccc(OC)c2)c2ccccc21 | -2% | -8 | -12% | ? | ? | 2%
CCCC(c1nnnn1CCOC)N1CCN(C(=O)c2ccco2)CC1 (stereo not drawn) | -3% | 5 | 45µM* | ? | ? | 11%
CC1CN(C(=O)Nc2cccc(C(F)(F)F)c2)CC(C)O1 (stereo not drawn) | -12% | 0 | 12% | 1% | -7% | 23%
COCCn1c(=S)[nH]c2ccccc21 | -13% | 1 | 40µM* | -37% | -11%[57.1 µM] | 42%
CCOc1ccc(NC(=O)CN(C)C(=O)c2c(C)nn(Cc3ccccc3Cl)c2C)cc1OCC | -4% | 0 | nt | nt | -20% | 21%
Cc1nc(=S)n(-c2ccccc2)[nH]1 | -18% | -2 | 14µM* | 6% | 7.1µM* | 43%
O=S(=O)(Nc1cccc2cccnc12)c1cccs1 | nt | nt | nt | nt | 79µM* | 29%
SMILES | PLK1 PBD inh | PI5P4Ka inh | G9a block | BAZ2B block | JMJD2A Tudor inh | HP1b chromo inh
CCNC(=S)NCc1ccc2[nH]c(C)cc2c1 | -5% | 0 | 50µM* | ? | ? | -16%
CCOc1ccccc1OCCOCCOc1ccccc1[N+](=O)[O-] | -22% | -4 | 4%[59 µM] | -1% | 9%[57.1 µM] | 59%
COc1ccc(-n2ncc(C(=O)N3CCN(Cc4ccccc4)CC3)c2C2CCN(C(=O)OC(C)(C)C)CC2)cc1 | nt | nt | ? | 0%[57.1 µM] | -19% | -3%
COc1ccc(NC(=O)CCN2C(=O)C3C4CCC(C4)C3C2=O)cc1 (stereo not drawn) | 0% | 3 | 25%[59 µM] | 24% | -5% | 26%
S=c1[nH]nc(Cc2cccc3ccccc23)o1 | -12% | 4 | 2.2µM* | -25% | 79µM* | 20%
Oc1ccccc1C1Nc2cccc3cccc(c23)N1 | ? | -21 | -118%[59 µM] | 35µM* | -19%[11.4 µM] | ?
Nc1cc(C(=O)O)ccc1Sc1ccccc1C(=O)O | 11µM* | ? | 4.5µM* | -33% | -32% | -8%
Cc1cccc(NC(=O)CNC(=O)Cn2ncc(Cl)c(Cl)c2=O)c1C | ? | ? | nt | nt | 45µM* | 71µM*
Cc1cc(Cl)c2oc(C(=O)N(C)CC3CCOCC3)c(C)c2c1 | 27µM* | 10 | 46% | -12%[57.1 µM] | ? | 23%
Cc1cc(/C=C2\SC(=S)NC2=O)c(C)n1-c1ccc(O)cc1 | -18% | -83* | nt | 40µM* | -15%[11.4 µM] | ?
O=C(Cn1cnc2nc3c(cc2c1=O)CCCC3)Nc1ccc(F)cc1Cl | nt | nt | 6%[59 µM] | 0% | -20% | 17%[57 µM]
Cn1cnc(S(=O)(=O)N2CCC(C(=O)NCc3ccc(F)cc3)CC2)c1 | nt | nt | 8%[59 µM] | -2% | -15% | -3%
CC(C)C(=O)N(c1ccc2oc(=O)sc2c1)S(=O)(=O)c1cccs1 | -30% | -21 | 35µM* | -36% | -26% | 27%
COC(=O)c1cc(NC(=O)c2cccc(C(F)(F)F)c2)c(=O)oc1C | -5% | 5 | 28µM* | -7% | -5% | 44%
Cc1noc(C)c1-c1ccc2ncnc(NCc3ccc4c(c3)OCO4)c2c1 | nt | nt | nt | nt | -31% | nt
Cc1ccc(-c2nc(=S)c3c(n2Cc2ccco2)CCCC3)cc1 | -12% | 0 | -44%[12.7 µM] | -18% | -4% | 69%
CN(CCCC(=O)Nc1ccc(OC(F)F)cc1)S(=O)(=O)c1ccc(F)cc1 | 1% | -5 | 45µM* | -7% | 1% | 22%
Cc1oc(-c2ccccc2F)nc1CS(=O)(=O)CC(=O)N1CCOCC1 | -9% | 9 | -1%[59 µM] | 12% | -9% | 33%
Cc1ccc(CNC(=O)/C=C/c2ccc(Br)o2)cc1 | -21% | -16 | 1.4µM* | ? | -2% | 16%

Compound activity deposited in PubChem BioAssay by National Center for Advancing Translational Sciences (NCATS).
